We go through nine molecules from PubChem BioAssay.

The source made the active and inactive calls.

The nature of assay [1]: E. coli DRC41 culture turbidity changes, primary screen, E. coli filamentation inducer project, strain DRC41, OD650, 48 h (AID 1152).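 Further: E. coli MC1000 strain DRC41 lacking acrAB efflux pump and sulA.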 Particulars: E. coli DRC41 (acrAB sulA), higher = more signal, called active from +8 up or from −8 down.
The nature of assay [2]: small-molecule binders of probe aLefty1, primary screen, biochemical, small-molecule microarray, 635/667 nm fluorescence (AID 1153).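 Further: score merges spot fluorescence with signal-to-noise ratio from the scanned slide images.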 Particulars: higher = more signal.
The nature of assay [3]: PSAC antagonists in infected red cells, primary screen, cell-based, P. falciparum Indochina, OD700, 1 h (AID 1154). Particulars: P. falciparum Indochina infected RBC osmotic lysis, higher = more signal, called active from +8 up or from −8 down.
A short description of assay [4]: PSAC antagonists in infected red cells, primary screen, cell-based, P. falciparum Indochina, OD700, 2 h (AID 1155).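 Further: lysis reports solute entry through the parasite surface anion channel PSAC; channel blockers reduce lysis of infected cells.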 Particulars: P. falciparum Indochina infected erythrocytes, osmotic lysis OD700; higher = more signal, called active from +8 up or from −8 down.
Assay [5] can be described thus: osmotic lysis modulators in infected erythrocytes, primary screen, PSAC antagonist project, cell-based, P. falciparum Indochina, OD700, 3 h (AID 1156). Particulars: higher = more signal, called active from +8 up or from −8 down.
The nature of assay [6]: PSAC antagonists in infected red cells, primary screen, cell-based, P. falciparum Indochina, OD700, 18 h (AID 1157). Particulars: P. falciparum Indochina infected erythrocytes, osmotic lysis OD700, 18 h; higher = more signal, called active from +8 up or from −8 down.
Assay [7] is described as follows: modulators of S6 phosphorylation in cells, primary screen, cell-based, A549, cytoblot, luminescence, serum-stimulated (AID 1158).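 Further: serum-stimulated A549 lung adenocarcinoma cells; signal is phosphorylated S6 detected by cytoblot immunostaining with HRP secondary.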 Particulars: A549 phospho-S6 cytoblot, 5 h, higher = more signal.
Assay [8] addresses NADPH oxidase 2 (Homo sapiens) (UniProt P04839). In words: NOX2-dependent H2O2 signal modulators, primary screen, NOX inhibitor project, cell-based, HEK293-NOX2, PMA-stimulated, Amplex Red fluorescence (AID 1159). Further: test concentration not given here. The settings on record: 45 min, higher = more signal, called active from +8 up or from −8 down.
Assay [9] addresses NADPH oxidase 4 (Homo sapiens) (UniProt Q9NPH5). Kind of assay: NOX4-dependent H2O2 signal modulators, primary screen, NOX inhibitor project, cell-based, HEK293-NOX4, tetracycline-induced, Amplex Red fluorescence (AID 1160). Particulars: 45 min, higher = more signal, called active from +8 up or from −8 down.
Assay [10] addresses NADPH oxidase 5 (Homo sapiens) (UniProt Q96PH1). In words: NOX5-dependent H2O2 signal modulators, primary screen, NOX inhibitor project, cell-based, HEK293-NOX5, Amplex Red fluorescence (AID 1161). The settings on record: HEK293-NOX5, ionomycin, 45 min, higher = more signal.
A short description of assay [11]: A549 cell viability effects, profiling panel, calcein-AM fluorescence, 48 h, basal (AID 1162). Further: test concentration not given here. Particulars: higher = more signal.
Assay [12] can be described thus: adipocyte viability effects, profiling panel, cell-based, 3T3-L1 adipocytes, calcein-AM fluorescence, 48 h, basal (AID 1163). Further: test concentration not given here. Particulars: 3T3-L1 adipocytes viability, higher = more signal.
The nature of assay [13]: HepG2 cell viability effects, profiling panel, calcein-AM fluorescence, 48 h, basal (AID 1164). Further: test concentration not given here. Particulars: higher = more signal.
Assay [14] is described as follows: MM1S cell viability effects, profiling panel, calcein-AM fluorescence, 48 h, basal (AID 1165).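 Further: viability of MM1S multiple myeloma cells under basal unstimulated conditions; test concentration not given here.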 Particulars: higher = more signal.
A short description of assay [15]: basal RPMI8226 viability, no added stimulus, profiling panel, cell-based, calcein-AM fluorescence, 48 h, PK04 Diversity Set (AID 1166).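 Further: cells grown under basal conditions without added stimulus; test concentration not given here.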 The settings on record: RPMI8226 myeloma viability, higher = more signal.
Assay [16] in a line: basal HepG2 mitochondrial membrane potential changes, profiling panel, cell-based, JC-1 fluorescence, 24 h, 100 nL compound (AID 1167). Further: test concentration not given here. Particulars: higher = more signal.
Assay [17] can be described thus: basal 3T3-L1 adipocyte mitochondrial potential changes, profiling panel, cell-based, JC-1 fluorescence, 3T3-L1 adipocytes, 24 h, 100 nL compound (AID 1168). Further: test concentration not given here. Particulars: JC-1 mitochondrial fluorescence, higher = more signal, called active from +8 up or from −8 down.
Assay [18] in a line: basal RPMI8226 mitochondrial membrane potential changes, profiling panel, cell-based, JC-1 fluorescence, 24 h, 100 nL compound (AID 1169). Further: test concentration not given here. Particulars: RPMI8226 myeloma, JC-1 mitochondrial potential fluorescence, higher = more signal.
Assay [19] can be described thus: basal MM1S mitochondrial membrane potential changes, profiling panel, cell-based, JC-1 fluorescence, 24 h, 100 nL compound (AID 1170). Further: test concentration not given here. Particulars: higher = more signal.
The nature of assay [20]: A549 lung cancer cell viability effects, profiling panel, resazurin fluorescence, 24 h, PK04 Diversity Set (AID 1171). Further: test concentration not given here. Particulars: higher = more signal, called active from +8 up or from −8 down.

Chain of NADPH oxidase 5 (Homo sapiens) (Q96PH1 whole entry, looked up): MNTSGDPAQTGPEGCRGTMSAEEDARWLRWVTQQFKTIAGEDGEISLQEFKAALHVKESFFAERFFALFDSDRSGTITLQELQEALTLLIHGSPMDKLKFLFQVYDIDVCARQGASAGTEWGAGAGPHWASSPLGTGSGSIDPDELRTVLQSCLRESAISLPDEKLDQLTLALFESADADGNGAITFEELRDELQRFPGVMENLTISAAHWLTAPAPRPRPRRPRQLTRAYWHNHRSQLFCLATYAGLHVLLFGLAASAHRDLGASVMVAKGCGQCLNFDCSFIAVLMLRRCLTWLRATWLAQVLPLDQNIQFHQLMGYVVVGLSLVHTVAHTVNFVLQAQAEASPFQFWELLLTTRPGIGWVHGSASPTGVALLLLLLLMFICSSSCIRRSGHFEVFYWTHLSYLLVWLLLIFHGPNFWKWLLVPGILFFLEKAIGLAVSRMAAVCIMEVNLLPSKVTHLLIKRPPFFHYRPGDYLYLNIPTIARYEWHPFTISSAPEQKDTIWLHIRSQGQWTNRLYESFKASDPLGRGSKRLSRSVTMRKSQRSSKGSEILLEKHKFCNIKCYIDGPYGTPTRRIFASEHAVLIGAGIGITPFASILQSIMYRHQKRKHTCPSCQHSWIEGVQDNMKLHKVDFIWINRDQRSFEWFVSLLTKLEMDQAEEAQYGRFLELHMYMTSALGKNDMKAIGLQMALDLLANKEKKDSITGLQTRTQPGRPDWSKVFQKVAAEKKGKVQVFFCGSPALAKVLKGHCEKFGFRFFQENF
Chain of NADPH oxidase 4 (Homo sapiens) (Q9NPH5 whole entry, looked up): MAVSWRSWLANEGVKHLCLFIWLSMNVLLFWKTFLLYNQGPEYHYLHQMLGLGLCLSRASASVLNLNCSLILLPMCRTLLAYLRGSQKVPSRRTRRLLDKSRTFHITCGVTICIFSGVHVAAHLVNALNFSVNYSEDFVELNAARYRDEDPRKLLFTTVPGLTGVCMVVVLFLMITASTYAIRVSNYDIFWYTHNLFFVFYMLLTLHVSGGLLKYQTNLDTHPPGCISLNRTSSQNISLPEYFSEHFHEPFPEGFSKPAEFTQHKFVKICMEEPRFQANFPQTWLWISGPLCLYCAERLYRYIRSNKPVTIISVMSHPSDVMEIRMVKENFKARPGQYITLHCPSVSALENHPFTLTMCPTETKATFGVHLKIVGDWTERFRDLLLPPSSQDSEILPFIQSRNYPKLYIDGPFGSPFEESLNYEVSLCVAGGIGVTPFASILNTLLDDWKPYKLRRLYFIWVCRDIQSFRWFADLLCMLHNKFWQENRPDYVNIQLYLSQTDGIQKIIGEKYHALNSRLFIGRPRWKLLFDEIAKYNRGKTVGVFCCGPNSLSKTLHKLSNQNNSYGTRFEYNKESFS
Chain of NADPH oxidase 2 (Homo sapiens) (P04839 whole entry, looked up): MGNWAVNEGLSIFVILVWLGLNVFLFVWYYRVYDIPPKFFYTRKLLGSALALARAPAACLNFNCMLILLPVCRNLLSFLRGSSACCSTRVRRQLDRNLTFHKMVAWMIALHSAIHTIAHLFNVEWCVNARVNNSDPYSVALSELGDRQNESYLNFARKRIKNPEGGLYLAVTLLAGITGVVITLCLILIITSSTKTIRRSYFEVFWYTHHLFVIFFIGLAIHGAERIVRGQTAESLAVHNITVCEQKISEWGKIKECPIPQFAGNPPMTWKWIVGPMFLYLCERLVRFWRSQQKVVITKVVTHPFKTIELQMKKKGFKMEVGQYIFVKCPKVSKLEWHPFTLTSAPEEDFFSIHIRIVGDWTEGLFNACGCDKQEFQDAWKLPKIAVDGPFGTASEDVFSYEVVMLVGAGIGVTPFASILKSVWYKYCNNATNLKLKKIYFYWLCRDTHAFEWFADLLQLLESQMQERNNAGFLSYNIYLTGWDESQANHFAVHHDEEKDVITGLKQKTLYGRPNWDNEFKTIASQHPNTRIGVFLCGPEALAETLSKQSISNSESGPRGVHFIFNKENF

As for `CC(C)c1ccc(NN2C(C(O)c3ccc(N(C)C)cc3)C=CC3C(=O)N(c4ccccc4)C(=O)C32)cc1` (stereo not given), the z-score in assay [1] is -0.448 (inactive); in [3] it was 1.72 (inactive); in assay [4] it was 1.05 (inactive); in [5], 0.655 (inactive); in [6], 1.32 (inactive); in [7], -0.183. The z-score in assay [8] was -1.14 (inactive); in assay [9] it was -0.983 (inactive); in assay [10] it was -2.39; in [11] it was 1.1; in assay [12], -1.62; in assay [13], 0.974. The z-score in assay [14] was -0.36; in assay [15] it was -0.368; in assay [16], -0.337; in [17] it was -1.22 (inactive); in [18], 0.149; in assay [19], -0.811. Besides, the z-score in [20] is -0.0686 (inactive). The molecule also came in with a composite z-score in [2] of 0.544.

For the molecule `[N-]=[N+]=NCc1ccccc1C[C@@]1(C(=O)NCC(O)CO)N=C(c2ccc(OCCCO)cc2)O[C@@H]1c1ccccc1CN=[N+]=[N-]` (stereo not given in full), the z-score in assay [1] was 0.19 (inactive); in [3], 27.4 (active); in [4], 14.6 (active); in assay [5], 0.029 (inactive); in assay [6], 2.24 (inactive); in [7], -0.324. The z-score in assay [8] was 0.266 (inactive); in assay [9] it was 1.54 (inactive); in assay [10] it was 2.31; in [11], -1.05; in [12], 0.208; in assay [13] it was -0.0726. Also, the z-score in assay [14] is -1.4; in assay [15] it was -2.2; in assay [16], -0.382; in assay [17], -1.04 (inactive); in assay [18] it was -0.762; in assay [19], -0.737. Further, in [20], the z-score is -0.2 (inactive). In addition, the composite z-score in [2] came out at 0.455.

Turning to `CCOC(=O)C[C@H]1[C@H](OC(=O)c2ccccc2-c2ccccc2)[C@@H](NC(=O)c2ccc3ccccc3c2)c2cc(OCCCO)ccc2N1C(=O)c1ccc2ccccc2n1`, the z-score in [1] is 0.0514 (inactive); in [3], 4.5 (inactive); in assay [4], 0.759 (inactive); in assay [5], -0.62 (inactive); in assay [6], 0.452 (inactive); in [7], -0.429. Also, the z-score in assay [8] was 0.349 (inactive); in assay [9], 1.08 (inactive); in [10] it was 0.803; in assay [11], 0.135; in assay [12], 0.487; in [13], -0.0645. The z-score in [14] was -0.957; in [15], -0.442; in [16], 0.732; in assay [17], 2.16 (inactive); in [18], -0.337; in assay [19], -0.615. Also, in assay [20], the z-score was 0.735 (inactive). Also, the composite z-score in assay [2] is -0.193.

With `COCCCNC(=O)[C@@]1(C)c2ccccc2C(=O)N(Cc2cc(C(F)(F)F)cc(C(F)(F)F)c2)[C@H]1c1ccc(CO)cc1`, the z-score was 0.811 (inactive) in assay [1]; 3.5 (inactive) in assay [3]; -0.185 (inactive) in [4]; -0.583 (inactive) in assay [5]; 0.472 (inactive) in assay [6]; -0.434 in [7]. Moreover, the z-score in assay [8] was -1.09 (inactive); in [9], -0.274 (inactive); in assay [10] it was -0.706; in [11], -0.0997; in assay [12], -0.872; in [13], 0.771. In addition, the z-score was 0.384 in [14]; -0.509 in assay [15]; 1.59 in assay [16]; 1.01 (inactive) in [17]; 0.222 in assay [18]; -0.668 in assay [19]. Further, the z-score in assay [20] is 0.545 (inactive). Moreover, in [2], the composite z-score was -0.0969.

For `O=C1N(CCS(=O)(=O)c2ccccc2)Cc2ccccc2[C@H]2OC(c3ccc(OCCCO)cc3)=N[C@@]12CCS(=O)(=O)c1ccccc1`, the z-score was -0.0143 (inactive) in [1]; 31.1 (active) in [3]; 28.4 (active) in [4]; 3.2 (inactive) in [5]; 6.48 (inactive) in assay [6]; 0.834 in assay [7]. In addition, the z-score is 0.644 (inactive) in [8]; 1.5 (inactive) in assay [9]; 0.357 in assay [10]; 1.02 in assay [11]; 1.46 in assay [12]; 1.19 in assay [13]. Also, the z-score in [14] was 0.222; in [15], 0.117; in assay [16], 0.0737; in assay [17], 0.557 (inactive); in assay [18] it was -0.81; in assay [19], -0.848. Further, the z-score in assay [20] was 0.908 (inactive). In addition, the composite z-score in assay [2] was 0.197.

For the molecule `COC(=O)c1ccc(C(O)C2C=CC3C(=O)N(c4ccccc4)C(=O)C3N2Nc2ccc(C#N)cc2)o1` (stereo not given), the z-score in [1] is -0.855 (inactive); in [3], 6.87 (inactive); in assay [4] it was 1.66 (inactive); in [5] it was 1.36 (inactive); in assay [6], 0.975 (inactive); in assay [7], -0.757. Further, the z-score was -0.499 (inactive) in assay [8]; -4.57 (inactive) in assay [9]; -2.23 in assay [10]; 0.88 in assay [11]; 0.0728 in assay [12]; 2.04 in assay [13]. Besides, the z-score in assay [14] is -0.182; in [15] it was -1.52; in assay [16], 0.822; in [17], -0.559 (inactive); in assay [18] it was 0.111; in assay [19], -0.849. Moreover, the z-score in [20] was 0.276 (inactive). The molecule also came in with a composite z-score in assay [2] of 0.117.

For the molecule `COCCOC(=O)N1C(=O)[C@@]2(c3cc(C#CCC(C(=O)OC)C(=O)OC)ccc31)[C@H](c1ccc(O)cc1)N1[C@H](c3ccccc3)[C@H](c3ccccc3)OC(=O)[C@H]1[C@@H]2C(N)=O`, the z-score in assay [1] was -0.648 (inactive); in assay [3], 9.52 (active); in assay [4], 1.33 (inactive); in assay [5], 0.0021 (inactive); in assay [6], 0.213 (inactive); in assay [7], -0.185. For the same molecule, the z-score was 1.4 (inactive) in assay [8]; 0.525 (inactive) in assay [9]; 1.14 in assay [10]; -0.78 in assay [11]; 0.618 in assay [12]; -0.568 in assay [13]. The z-score in assay [14] is -2.89; in assay [15], -3.48; in [16] it was -1.63; in [17], -0.791 (inactive); in assay [18], -0.799; in [19] it was 0.0557. Further, the z-score in [20] was -0.195 (inactive). Also, in assay [2], the composite z-score was found to be 0.245.

Turning to `CC(=O)C1=CCC(c2ccccc2)N(S(=O)(=O)c2ccc(C)cc2)C1` (stereo not given), the z-score in assay [1] was -1.12 (inactive); in assay [3] it was 2.75 (inactive); in assay [4], 1.5 (inactive); in [5], 1.4 (inactive); in assay [6] it was 1.07 (inactive); in assay [7], -0.26. The z-score in [8] is -0.179 (inactive); in [9], -1.4 (inactive); in assay [10], 0.0221; in [11] it was -0.346; in assay [12], 0.0159; in assay [13] it was -0.727. Moreover, the z-score in [14] was -0.0171; in [15] it was -1.08; in assay [16], -0.602; in assay [17], -1.35 (inactive); in assay [18] it was 0.697; in [19] it was 0.329. Besides, the z-score in [20] was 0.183 (inactive). For the same molecule, the composite z-score in assay [2] is 0.157.

Regarding `[N-]=[N+]=NCc1ccccc1C[C@@]1(C(=O)N2CCOCC2)N=C(c2ccc(OCCCO)cc2)O[C@@H]1c1ccccc1CN=[N+]=[N-]`, the z-score was 0.562 (inactive) in [1]; 28.2 (active) in assay [3]; 21.5 (active) in assay [4]; 3.05 (inactive) in assay [5]; 5.86 (inactive) in [6]; 0.0883 in [7]. For the same molecule, the z-score is -1 (inactive) in assay [8]; 1.26 (inactive) in assay [9]; 1.08 in assay [10]; 0.052 in assay [11]; -0.19 in assay [12]; 1.29 in [13]. Further, the z-score in [14] was -0.757; in assay [15], -2.91; in [16], 0.883; in assay [17], 0.612 (inactive); in assay [18], -0.997; in assay [19] it was -1.15. For the same molecule, in [20], the z-score was -1.46 (inactive). The molecule also came in with a composite z-score in assay [2] of 0.429.
